Assay outcomes as filed in PubChem BioAssay.
Tau ThT inhib = qHTS for Inhibitors of Tau Fibril Formation, Thioflavin T Binding | Microtubule-associated protein tau (Homo sapiens), P10636 | recombinant tau K18 P301L, heparin-induced fibrillization, ThT fluorescence | Potency, µM (series often up to 57.4 µM), actives largely listed as inhibitors | 2.1% of 270,000 active; note: nearly all actives have a fitted effect of over 55% in size
Target sequence (P10636 561-689 P618L limits assumed): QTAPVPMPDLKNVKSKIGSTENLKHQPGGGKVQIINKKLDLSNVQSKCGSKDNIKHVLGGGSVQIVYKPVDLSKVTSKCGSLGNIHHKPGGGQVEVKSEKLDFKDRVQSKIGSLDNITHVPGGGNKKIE
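Fibril formation assay: tau K18 P301L at 15 uM with trace Alexa 594 label, heparin inducer 20 uM, pH 7 sodium acetate buffer, 37 C for 6 hr; endpoint ThT signal.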
Tau fluor counter = Counterscreen qHTS for Inhibitors of Tau Fibril Formation, Fluorescence Polarization | tau K18 P301L (four-repeat tau fragment) Alexa594 fluorescence, heparin fibrillization | Potency, µM (doses to about 57.7 µM) | 0.93% of 280,000 active | AID 1463, 2008; note: nearly all actives have a fitted effect of over 55% in size
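Human K18 P301L tau (15 uM unlabeled plus 0.24 uM Alexa 594-labeled, final) in 100 mM sodium acetate pH 7 was mixed with compound and 20 uM heparin and incubated 6 hr at 37 C.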
KDM4E inh = qHTS Assay for Inhibitors of Human Jumonji Domain Containing 2E (JMJD2E); Potency, µM (highest dose often 57.1 µM), most hits filed as inhibitors; Lysine-specific demethylase 4E (Homo sapiens), B2RXH2; 1.6% of 230,000 active; JMJD2E catalytic domain, FDH-coupled NADH fluorescence (FDH is formaldehyde dehydrogenase); note: nearly all actives have a fitted effect of over 50% in size
GoLoco inh red = qHTS Assay for Inhibitors of RGS12 GoLoco Motif Activity (Red Fluorophore) | Guanine nucleotide-binding protein G(i) subunit alpha-1 (Homo sapiens), P63096 | Gai1:RGS12 GoLoco peptide FP, rhodamine, 10 min | Potency, µM (highest dose often 61.6 µM), hits mostly inhibitors | 0.44% of 230,000 active | AID 880, 2007; active = well fitted inhibition curve with a large enough effect, not every such curve was filed as active; inactive = no such curve, though single readings can be large or run the other way; note: nearly all actives have a fitted effect of over 30% in size
Target sequence (P63096 whole entry, looked up): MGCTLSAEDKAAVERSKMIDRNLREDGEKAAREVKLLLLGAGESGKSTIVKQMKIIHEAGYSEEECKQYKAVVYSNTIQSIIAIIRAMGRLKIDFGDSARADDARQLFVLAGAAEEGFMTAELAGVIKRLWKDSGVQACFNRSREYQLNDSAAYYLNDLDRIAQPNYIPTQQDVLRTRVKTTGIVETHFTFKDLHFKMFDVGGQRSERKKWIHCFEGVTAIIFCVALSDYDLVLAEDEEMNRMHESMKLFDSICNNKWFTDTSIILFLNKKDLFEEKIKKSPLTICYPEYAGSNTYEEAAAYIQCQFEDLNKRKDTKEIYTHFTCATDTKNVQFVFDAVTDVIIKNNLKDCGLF
Tau FP inhib = qHTS for Inhibitors of Tau Fibril Formation, Fluorescence Polarization; Microtubule-associated protein tau (Homo sapiens), P10636; K18 P301L tau heparin fibrillization, Alexa594 FP, 6 h; Potency, µM (top dose mostly 57.7 µM), actives largely listed as inhibitors; 0.39% of 280,000 active; AID 1468, 2008; note: nearly all actives have a fitted effect of over 55% in size
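Compound effects on tau fibrillization are measured by Alexa 594 fluorescence polarization (ex 555, em 632 nm). K18 P301L tau is used at 15 uM with 0.24 uM labeled tracer, and 20 uM heparin induces aggregation over 6 hr at 37 C.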
A number is an active result; - = inactive; ? = inconclusive; . = not tested or not shown; [ ] = dose if it differs, or a comment. Only some compounds are listed: those with a hit (about 3.4% of all), similar ones and a draw of the others. Unless noted, calls come from the whole dose curve; as a rule, active = well fitted curve in the direction sought with a large enough effect; inconclusive = small, poorly fitted or top-dose-only effect, or another doubt; inactive = no such curve, though single readings can be large; an effect the other way counts as inactive or inconclusive.

SMILES	Tau ThT inhib	Tau fluor counter	KDM4E inh	GoLoco inh red	Tau FP inhib
CCN(CC)c1ccc(NS(=O)(=O)c2ccc3c(c2)CCCN3C(C)=O)c(C)c1	-	-	.	.	-
C=CCCC(=O)Nc1nc(C)c(-c2csc(Nc3cc(Cl)ccc3OC)n2)s1	?	14µM[quencher]	-	-	-
CCC1(C)Cc2c(C#N)c(N)sc(=S)c2CO1 (stereo not drawn)	25.1µM	-	?	-	?
N#CC1=C(N)SC(N)=C(C#N)C1c1ccoc1	22µM	?	?	-	?
COc1cc(/C=C2\CC/C(=C\c3cc(OC)c(O)c(OC)c3)C2=O)cc(OC)c1O	6.3µM	14µM[quencher]	?	-	?
CCCN(C(=O)c1cc2c(=O)oc3ccccc3c2s1)c1ccccc1C	-	-	.	.	-
O=C1c2ccccc2C(=O)C1c1ccc2ccccc2n1	2.2µM	-	-	-	-
Nc1cccc(Nc2ccccc2)c1	?	?	?	-	-
COc1ccc(OCc2ccc(-c3nc(C#N)c(NC(C)c4ccccc4)o3)o2)cc1 (stereo not drawn)	-	-	.	.	-
Cc1cccc(OCC(=O)N(Cc2ccc(C(C)(C)C)cc2)Cc2ccco2)c1	?	-	.	.	-
CCn1c(-c2cc(-c3ccccc3)sc2N)n[nH]c1=S	?	14µM[quencher]	-	-	-
CCCCN(C(=O)C1CCC(CNS(=O)(=O)c2cccc3nsnc23)CC1)c1ccccc1 (stereo not drawn)	-	-	.	.	-
COc1ccc(OC)c(-c2csc(NC(=O)CSc3ccc([N+](=O)[O-])cc3)n2)c1	?	11µM[quencher]	-	-	-
COc1cc(/C=C2/CCC/C(=C\c3cc(O)c(OC)c(Cl)c3)C2=O)cc(Cl)c1O	11µM	?	-	-	?
Cc1cccc(NC(=O)Nc2nnc(N(C)C3CCCCC3)s2)c1C	-	-	.	.	-
COc1cc2c3c(c1)c(N=NC(N)=S)c(O)n3C(C)(C)C=C2C	?	?	-	-	-
CCOc1cccc(C=Nc2cc(C)cc(C)c2O)c1O	25.1µM	?	?	-	?
CCCC(=O)NC(c1ccco1)c1cc([N+](=O)[O-])c2cccnc2c1O (stereo not drawn)	?	-	28µM	-	-
CCCN1C(=O)CN(C2CCCCCC2)C(=O)C1c1ccc(OCC)c(OC)c1 (stereo not drawn)	-	-	.	.	-
NC(=O)c1cc[n+](CC(=O)c2ccc(NC(=O)c3ccccc3)cc2)cc1	?	-	12.6µM	-	-
Nc1c(-c2nc(-c3ccc(Cl)cc3)cs2)c2ccccn2c1C(=O)c1ccc2c(c1)OCO2	?	?	.	.	-
CCn1c(C)cc(C=C2C(=O)c3ccccc3C2=O)c1C	14µM	-	?	-	-
CCCCCn1c(=O)[nH]c2cc(C(=O)N3CCN(c4cccc(C)c4)C(C)C3)ccc2c1=O (stereo not drawn)	-	-	.	.	-
COc1cc(/C=C2\SC(=S)N(N(C)c3ccccc3)C2=O)ccc1O	25.1µM	25.1µM[quencher]	-	-	-
CCOc1ccc(C(=O)Nc2c(C)nc(Nc3ccccc3)nc2Nc2ccccc2)cc1OCC	?	?	.	.	-
SMILES	Tau ThT inhib	Tau fluor counter	KDM4E inh	GoLoco inh red	Tau FP inhib
Cc1nn2c(NC(C)C)c3c(nc2c1-c1ccccc1)CCC3	28µM	?	?	-	?
NS(=O)(=O)c1ccc(O)c(NC(=O)c2ccc([N+](=O)[O-])o2)c1	25µM	-	?	-	18µM
O=C(COc1ccccc1)NCC(=O)N/N=C/c1ccc(O)cc1O	-	-	14µM	-	?
CCN(CCS(=O)(=O)c1ccc(Cl)cc1)C(=O)Nc1ccccc1	-	-	-	-	-
O=S(=O)(O)c1cccc(N=Nc2c(O)ccc3ccccc23)c1	.	-	-	-	?
COC(=O)c1cccc(NC(=O)Nc2ccc(Cl)c(Cl)c2)c1	?	?	-	-	13µM
CCN(C(=O)C1CCCN(c2ncnc3c2nc2n3CCCCC2)C1)c1cccc(C)c1 (stereo not drawn)	-	-	.	.	-
